Drawing on PubChem BioAssay, this text covers composite z-score and z-score for five compounds.

Calls of active or inactive are those of the source.

The nature of test [1]: small molecules captured by biotinylated probe aFSTL3 – biochemical, small-molecule microarray, fluorescence 635/667, stem cell growth factor project, primary screen (AID 1064).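 Note: measures binding of the biotinylated anti-FSTL3 antibody to printed compounds.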 To be noted: higher = more signal.
The nature of test [2]: binders from COS7 lysate, DM2A8 probe, primary screen, torsin A project, cell lysate, small-molecule microarray, fluorescence 635/667 (AID 1065). To be noted: higher = more signal, COS7 lysate expressing mutant human TOR1A.
The nature of test [3]: small molecules captured by biotinylated probe aFGF2 – biochemical, small-molecule microarray, fluorescence 635/667, stem cell growth factor project, primary screen (AID 1067).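 Note: measures binding of biotinylated aFGF2 protein to printed compounds on slides; z-score merges feature fluorescence and signal-to-noise across triplicate slides.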 The following applies: higher = more signal.
Test [4] can be described thus: small molecules captured by biotinylated probe aFGF10 – biochemical, small-molecule microarray, fluorescence 635/667, stem cell growth factor project, primary screen (AID 1071).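 Note: score merges 667 nm spot intensity and signal to noise from triplicate slides.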 The following applies: higher = more signal.
Test [5] addresses Neurogenic locus notch homolog protein 2 (Homo sapiens) (UniProt Q04721). Briefly: small molecules binding Notch2 protein – biochemical, small-molecule microarray, 635 nm fluorescence, stem cell growth factors, primary screen (AID 1073). To be noted: higher = more signal.
The target of test [6] is Pro-neuregulin-1, membrane-bound isoform (Homo sapiens) (UniProt Q02297). Description: small molecules binding neuregulin-1 protein – biochemical, small-molecule microarray, fluorescence 635/667, psychiatric disease protein project, primary screen (AID 1075).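 Note: score combines 667 nm spot fluorescence with signal to noise.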 To be noted: NRG1 binding, 635 nm fluorescence, higher = more signal.
Test [7] deals with Neuregulin-1 EGF-like domain. Description: small molecules binding NRG1 EGF domain – biochemical, small-molecule microarray, 635 nm fluorescence, primary screen (AID 1081).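 Note: binding of the protein to compounds printed on small-molecule microarray slides.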 To be noted: higher = more signal.
Test [8] can be described thus: FRG1 expression reporter modulators in myotubes – cell-based, C2C12 myotubes, firefly/Renilla luciferase, luminescence, FRG1 inhibition for FSHD, primary screen (AID 1084). The following applies: FRG1 promoter luciferase, higher = more signal, called active from +8 up or from −8 down.
The nature of test [9]: small molecules captured by biotinylated probe aFST – biochemical, small-molecule microarray, fluorescence 635/667, stem cell growth factor project, primary screen (AID 1086).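 Note: score merges 667 nm fluorescence with signal-to-noise of each printed compound spot.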 To be noted: higher = more signal.
A short description of test [10]: binders of probe aHhip on microarray, primary screen, stem cell growth factor project, biochemical, small-molecule microarray, fluorescence 635/667 (AID 1087).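 Note: score merges spot fluorescence at 667nm with spot signal to noise ratio.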 To be noted: higher = more signal.
Test [11] deals with PRMT1 (protein arginine N-methyltransferase 1). Description: small molecules binding arginine methyltransferase PRMT1 – biochemical, small-molecule microarray, 635 nm fluorescence, primary screen (AID 1088).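 Note: binding of Prmt1 protein to compounds spotted on small-molecule microarray slides.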 To be noted: higher = more signal.
Test [12] can be described thus: growth effects on S. cerevisiae YJM789 – YJM789 clinical isolate, OD600, 24 h, basal, primary screen (AID 1089).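 Note: growth of clinical yeast isolate S. cerevisiae YJM 789 seeded 1000 cells per well; test concentration not given here.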 The following applies: higher = more signal, called active from +8 up or from −8 down.
A short description of test [13]: S. pombe growth modifiers, basal conditions – strain 972, OD600, 24 h, no modulator, primary screen (AID 1090).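 Note: basal condition with compound alone and no growth modifier present; test concentration not given here.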 To be noted: S. pombe 972 growth, higher = more signal, called active from +8 up or from −8 down.
A short description of test [14]: budding yeast growth modifiers under rapamycin – strain BY4716, OD600, 96 h, primary screen (AID 1091). Note: test concentration not given here. The following applies: S. cerevisiae BY4716 + rapamycin, higher = more signal, called active from +8 up or from −8 down.
For test [15], the target named is Torsin-1A-interacting protein 2 (Homo sapiens) (UniProt Q8NFQ8). Description: small molecules binding lysate-expressed LULL1 – cell lysate, human LULL1 lysate, 635/667 nm fluorescence, primary screen (AID 1092).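 Note: probe is lysate of COS7 cells overexpressing human LULL1; score merges per-feature 667 nm fluorescence with signal-to-noise.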 To be noted: small-molecule microarray, hLULL1 lysate binding, 635 nm fluorescence; higher = more signal.
Test [16] in a line: optical density change of DRC41 E. coli – strain DRC41, OD650, 24 h, E. coli filamentation project, primary screen (AID 1093).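 Note: MC1000 strain lacking acrAB efflux and sulA so SOS filamentation is blocked; test concentration not given here.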 To be noted: E. coli DRC41 growth, higher = more signal, called active from +8 up or from −8 down.
The nature of test [17]: probe aLefty2 binding to arrayed compounds – biochemical, biotinylated probe, 635/667 nm fluorescence, primary screen (AID 1094).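 Note: score merges spot fluorescence near 667 nm with spot signal-to-noise ratio.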 To be noted: small-molecule microarray, higher = more signal.
Test [18] has as its system Noggin (protein binding on small-molecule microarray). Briefly: small molecules binding Noggin protein – biochemical, 635/667 nm fluorescence, primary screen (AID 1095).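 Note: score merges 667 nm feature fluorescence with signal to noise over triplicate slides.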 The following applies: 635 nm fluorescence, higher = more signal.
In test [19] the target is Neurogenic locus notch homolog protein 3 (Homo sapiens) (UniProt Q9UM47). Description: small molecules binding NOTCH3 protein – biochemical, 635/667 nm fluorescence, primary screen (AID 1096). The following applies: small-molecule microarray, 635 nm fluorescence, higher = more signal.
Sequence of Neurogenic locus notch homolog protein 3 (Homo sapiens) (Q9UM47 whole entry, looked up): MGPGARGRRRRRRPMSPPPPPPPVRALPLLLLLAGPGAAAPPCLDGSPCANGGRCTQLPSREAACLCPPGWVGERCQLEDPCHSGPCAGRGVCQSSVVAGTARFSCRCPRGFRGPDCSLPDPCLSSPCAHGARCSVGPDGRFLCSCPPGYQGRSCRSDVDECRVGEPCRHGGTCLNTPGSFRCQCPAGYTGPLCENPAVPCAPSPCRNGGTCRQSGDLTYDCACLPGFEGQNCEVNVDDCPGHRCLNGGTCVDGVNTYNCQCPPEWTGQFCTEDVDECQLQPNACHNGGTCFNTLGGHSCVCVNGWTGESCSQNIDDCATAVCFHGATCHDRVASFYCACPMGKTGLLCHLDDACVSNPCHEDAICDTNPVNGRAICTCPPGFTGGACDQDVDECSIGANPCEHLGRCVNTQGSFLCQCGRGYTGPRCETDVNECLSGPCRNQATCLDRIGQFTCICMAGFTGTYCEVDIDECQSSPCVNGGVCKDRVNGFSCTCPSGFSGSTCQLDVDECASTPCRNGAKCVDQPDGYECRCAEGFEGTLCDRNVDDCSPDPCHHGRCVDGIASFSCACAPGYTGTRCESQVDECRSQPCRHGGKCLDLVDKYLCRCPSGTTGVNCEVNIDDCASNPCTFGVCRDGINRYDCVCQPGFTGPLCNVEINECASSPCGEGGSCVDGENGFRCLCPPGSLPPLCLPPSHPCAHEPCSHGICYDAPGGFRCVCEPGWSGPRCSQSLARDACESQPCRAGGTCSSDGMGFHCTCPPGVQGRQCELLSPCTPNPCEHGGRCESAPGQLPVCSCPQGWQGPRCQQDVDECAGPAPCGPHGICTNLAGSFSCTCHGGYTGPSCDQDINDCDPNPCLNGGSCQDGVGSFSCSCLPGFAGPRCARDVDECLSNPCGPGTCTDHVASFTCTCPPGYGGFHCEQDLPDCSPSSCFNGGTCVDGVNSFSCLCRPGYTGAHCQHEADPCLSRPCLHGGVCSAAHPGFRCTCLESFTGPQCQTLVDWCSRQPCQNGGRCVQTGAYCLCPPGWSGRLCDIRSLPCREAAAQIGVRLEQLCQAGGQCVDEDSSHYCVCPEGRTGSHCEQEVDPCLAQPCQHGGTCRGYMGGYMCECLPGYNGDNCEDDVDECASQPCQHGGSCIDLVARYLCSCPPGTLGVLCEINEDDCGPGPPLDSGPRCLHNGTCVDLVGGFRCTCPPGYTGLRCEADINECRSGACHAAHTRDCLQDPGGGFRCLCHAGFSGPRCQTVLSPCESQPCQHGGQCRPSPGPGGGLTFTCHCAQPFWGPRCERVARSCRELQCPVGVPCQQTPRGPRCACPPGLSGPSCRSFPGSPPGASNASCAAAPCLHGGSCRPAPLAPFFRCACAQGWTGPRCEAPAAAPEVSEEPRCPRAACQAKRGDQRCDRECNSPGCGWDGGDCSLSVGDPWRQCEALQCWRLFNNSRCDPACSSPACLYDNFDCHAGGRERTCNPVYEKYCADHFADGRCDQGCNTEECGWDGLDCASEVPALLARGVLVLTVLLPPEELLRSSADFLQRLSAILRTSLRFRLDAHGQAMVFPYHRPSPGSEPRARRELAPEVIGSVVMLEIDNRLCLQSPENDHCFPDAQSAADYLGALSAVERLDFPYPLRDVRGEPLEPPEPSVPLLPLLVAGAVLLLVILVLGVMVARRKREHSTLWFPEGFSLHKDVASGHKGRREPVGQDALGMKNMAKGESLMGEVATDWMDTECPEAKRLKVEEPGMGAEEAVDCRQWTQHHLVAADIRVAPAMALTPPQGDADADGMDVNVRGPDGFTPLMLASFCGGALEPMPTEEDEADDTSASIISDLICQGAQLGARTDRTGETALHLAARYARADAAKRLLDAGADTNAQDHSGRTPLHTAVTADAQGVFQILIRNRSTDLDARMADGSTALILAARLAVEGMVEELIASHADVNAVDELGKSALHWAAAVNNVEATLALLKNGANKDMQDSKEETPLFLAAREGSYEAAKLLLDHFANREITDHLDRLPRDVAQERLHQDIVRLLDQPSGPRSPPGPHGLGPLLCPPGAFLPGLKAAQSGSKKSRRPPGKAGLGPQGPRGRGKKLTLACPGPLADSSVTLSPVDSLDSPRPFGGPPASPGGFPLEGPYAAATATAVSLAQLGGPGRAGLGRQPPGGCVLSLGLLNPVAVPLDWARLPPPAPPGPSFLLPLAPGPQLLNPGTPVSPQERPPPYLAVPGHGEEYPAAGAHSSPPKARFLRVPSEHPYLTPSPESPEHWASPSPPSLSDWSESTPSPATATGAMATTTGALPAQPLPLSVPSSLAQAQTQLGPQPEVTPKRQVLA
Test [20] in a line: probe aEGFR binding to arrayed compounds – biochemical, biotinylated probe, 635/667 nm fluorescence, primary screen (AID 1097).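 Note: probe is a biotinylated anti-EGFR antibody binding compounds printed on slides; score combines fluorescence near 667 nm and signal to noise of each spot.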 The following applies: small-molecule microarray, higher = more signal.

Sequence of Neurogenic locus notch homolog protein 2 (Homo sapiens) (Q04721 whole entry, looked up, canonical isoform): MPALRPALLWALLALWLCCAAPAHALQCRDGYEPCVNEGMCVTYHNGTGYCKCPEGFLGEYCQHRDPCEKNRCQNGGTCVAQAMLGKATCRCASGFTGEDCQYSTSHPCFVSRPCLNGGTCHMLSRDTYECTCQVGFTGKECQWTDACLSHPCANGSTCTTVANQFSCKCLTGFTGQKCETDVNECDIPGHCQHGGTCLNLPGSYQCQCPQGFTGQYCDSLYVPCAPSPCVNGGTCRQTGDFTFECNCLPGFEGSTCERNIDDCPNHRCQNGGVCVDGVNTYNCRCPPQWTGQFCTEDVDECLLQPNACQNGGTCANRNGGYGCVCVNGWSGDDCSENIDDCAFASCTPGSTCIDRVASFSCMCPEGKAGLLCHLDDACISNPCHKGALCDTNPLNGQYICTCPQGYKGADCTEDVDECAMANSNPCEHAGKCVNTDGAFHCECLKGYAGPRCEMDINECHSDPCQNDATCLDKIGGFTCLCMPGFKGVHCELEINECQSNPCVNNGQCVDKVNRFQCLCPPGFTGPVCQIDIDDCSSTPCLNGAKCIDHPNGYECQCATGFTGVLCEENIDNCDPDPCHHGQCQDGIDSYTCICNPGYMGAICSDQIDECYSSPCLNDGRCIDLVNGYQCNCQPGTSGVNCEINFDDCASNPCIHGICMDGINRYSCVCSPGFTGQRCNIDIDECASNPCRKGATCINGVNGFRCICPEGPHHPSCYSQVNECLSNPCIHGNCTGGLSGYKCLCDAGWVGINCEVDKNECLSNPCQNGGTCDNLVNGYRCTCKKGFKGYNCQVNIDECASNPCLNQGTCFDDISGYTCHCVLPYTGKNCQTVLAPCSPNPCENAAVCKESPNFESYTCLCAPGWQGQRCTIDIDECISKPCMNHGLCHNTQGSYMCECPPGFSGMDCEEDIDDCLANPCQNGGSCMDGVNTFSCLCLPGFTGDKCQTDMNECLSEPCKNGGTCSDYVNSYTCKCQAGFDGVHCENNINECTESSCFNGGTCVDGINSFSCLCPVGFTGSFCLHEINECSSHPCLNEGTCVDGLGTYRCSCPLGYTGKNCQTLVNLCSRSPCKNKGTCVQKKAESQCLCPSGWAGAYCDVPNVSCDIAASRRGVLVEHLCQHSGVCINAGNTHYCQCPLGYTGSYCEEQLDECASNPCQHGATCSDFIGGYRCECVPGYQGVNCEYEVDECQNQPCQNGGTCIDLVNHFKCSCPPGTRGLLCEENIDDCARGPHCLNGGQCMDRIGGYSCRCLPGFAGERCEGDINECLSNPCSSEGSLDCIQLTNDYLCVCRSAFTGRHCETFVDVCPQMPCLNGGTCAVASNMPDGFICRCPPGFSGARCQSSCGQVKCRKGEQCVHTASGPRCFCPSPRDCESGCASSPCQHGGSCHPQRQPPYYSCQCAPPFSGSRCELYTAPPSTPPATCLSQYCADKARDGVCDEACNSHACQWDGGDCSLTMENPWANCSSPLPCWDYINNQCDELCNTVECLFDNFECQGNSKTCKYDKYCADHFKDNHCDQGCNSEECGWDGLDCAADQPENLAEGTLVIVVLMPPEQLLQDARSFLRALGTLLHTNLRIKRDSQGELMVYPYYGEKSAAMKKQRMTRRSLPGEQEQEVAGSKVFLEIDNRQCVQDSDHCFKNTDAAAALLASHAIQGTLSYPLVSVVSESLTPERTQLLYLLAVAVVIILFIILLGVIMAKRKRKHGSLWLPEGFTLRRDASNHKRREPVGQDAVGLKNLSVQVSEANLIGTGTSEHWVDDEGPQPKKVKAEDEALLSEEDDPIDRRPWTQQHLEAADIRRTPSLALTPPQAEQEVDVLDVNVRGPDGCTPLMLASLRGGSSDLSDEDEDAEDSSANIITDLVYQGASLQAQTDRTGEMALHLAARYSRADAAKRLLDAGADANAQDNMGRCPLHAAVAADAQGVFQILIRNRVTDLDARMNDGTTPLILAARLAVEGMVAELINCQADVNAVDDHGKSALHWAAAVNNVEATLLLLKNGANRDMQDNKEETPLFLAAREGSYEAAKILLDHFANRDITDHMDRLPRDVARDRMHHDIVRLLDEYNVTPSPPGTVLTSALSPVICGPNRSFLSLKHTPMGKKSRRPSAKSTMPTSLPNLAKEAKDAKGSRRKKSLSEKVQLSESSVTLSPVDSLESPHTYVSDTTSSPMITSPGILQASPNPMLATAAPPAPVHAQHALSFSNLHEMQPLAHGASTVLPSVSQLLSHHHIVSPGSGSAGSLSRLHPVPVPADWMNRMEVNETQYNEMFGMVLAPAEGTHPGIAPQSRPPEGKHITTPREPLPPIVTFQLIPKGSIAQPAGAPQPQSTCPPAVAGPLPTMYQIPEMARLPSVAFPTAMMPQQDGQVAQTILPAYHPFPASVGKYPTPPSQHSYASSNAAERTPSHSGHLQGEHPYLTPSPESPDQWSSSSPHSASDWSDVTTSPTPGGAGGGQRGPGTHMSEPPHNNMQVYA

Take `COCC(=C=CC[C@@H](O)c1cccc(OCCO)c1)C[C@@H](O)COCc1ccccc1`: the composite z-score was 0.506 in test [1]; 1.35 in test [2]; 0.0918 in test [3]; 0.718 in [4]; -0.157 in test [5]; 2.11 in test [6]. In addition, the composite z-score is 0.974 in test [7]; 1.96 in test [9]; -0.169 in test [10]; 0.881 in [11]; 3.81 in test [15]; 0.217 in [17]. Also, the composite z-score in test [18] came to 0.748; in [19], 0.0417; in test [20], 0.19. Also, the z-score in [8] was -0.631 (inactive); in test [12], -1.56 (inactive); in test [13], -1.53 (inactive); in test [14], -0.592 (inactive); in test [16], 1.36 (inactive).

With `CC(C)C[C@@H]1NC(=O)C([C@@H](C)OCc2ccccc2)NC(=O)[C@@]23C(=O)N[C@@H](Cc4ccccc4)C2[C@H](C)[C@@]2(C)O[C@H]2C3/C=C/CC/C=C/CNC1=O` (stereo not given in full), the composite z-score was -0.38 in test [1]; 0.924 in [2]; -0.0841 in test [3]; 0.379 in test [4]; 0.319 in test [5]; 1.11 in test [6]. In addition, the composite z-score in [7] was 0.979; in test [9] it was 0.0793; in test [10], -0.353; in [11], 1.55; in test [15] it was 1.82; in test [17], -0.129. Also, the composite z-score in test [18] is 1.18; in test [19], 0.767; in test [20], -0.0512. The z-score in [8] is 1.49 (inactive); in test [12] it was -0.404 (inactive); in [13], -1.07 (inactive); in [14], -1.28 (inactive); in test [16] it was 0.957 (inactive).

With `CCN(CC)c1ccc(N2CC=CC34O[C@@H]5C=CCOC(=O)[C@@H]5[C@H]3C(=O)N(CCO)[C@@H]4C2=O)cc1` (stereo not given in full), the composite z-score was 0.73 in [1]; -0.0324 in [2]; -0.144 in [3]; -1.03 in test [4]; -1.51 in test [5]; -0.0687 in [6]. Moreover, the composite z-score in [7] was 0.504; in [9], -0.568; in test [10], -0.353; in test [11] it was -0.503; in [15], 0.174; in [17], -0.0041. The composite z-score is -1.35 in test [18], -0.373 in test [19] and -0.334 in [20]. Moreover, the z-score in [8] is 0.737 (inactive); in test [12], 0.907 (inactive); in test [13], -1.02 (inactive); in test [14] it was -0.108 (inactive); in test [16] it was 1.47 (inactive).

For the compound `C/C=C/CN(C(=O)C#Cc1ccccc1)[C@H](CO[Si](C)(C)C(C)(C)C)c1ccccc1`, the composite z-score in [1] is 0.15; in [2], 0.183; in test [3] it was -0.237; in test [4], -0.77; in test [5], -1.58; in [6] it was -0.339. Further, the composite z-score was -0.164 in [7]; -0.967 in test [9]; -0.435 in [10]; 0.437 in test [11]; 0.571 in test [15]; -0.192 in test [17]. Also, the composite z-score in test [18] was -1.01; in [19] it was -1.35; in test [20], -0.595. The z-score was -3.24 (inactive) in test [8]; -0.185 (inactive) in test [12]; -0.463 (inactive) in [13]; -0.177 (inactive) in [14]; 2.76 (inactive) in test [16].

In the case of `COCCCN1C(=O)[C@@]2(Cc3ccccc31)c1ccccc1C(=O)N(Cc1ccccc1OC)[C@H]2c1ccc(CO)cc1`, the composite z-score in test [1] is 0.303; in test [2], -0.457; in [3], -0.122; in [4], -0.279; in test [5] it was -0.228; in test [6] it was 0.731. For the same compound, the composite z-score in [7] is -0.944; in [9], 0.023; in test [10], -0.181; in [11], 0.727; in test [15] it was 1.04; in test [17], 0.0224. The composite z-score was -0.913 in [18], -0.274 in test [19] and -0.108 in test [20]. Moreover, the z-score in [8] is -0.193 (inactive); in test [12], -1.14 (inactive); in [13] it was -0.2 (inactive); in test [14], -1.33 (inactive); in [16], 0.258 (inactive).
